An excerpt weighted towards active compounds, which were near 3.4% of everything screened.
SIRT5 inh: inhibitors of human sirtuin-5 desuccinylase; inhibition, % at 15 µM; hit rate 1.1% among 330,000; Q9NXA8; Purified SirT5, succinyl-peptide AMC, trypsin-coupled fluorescence; AID 652115; in the data active = inhibition above about 15%; inconclusive = no clear call, values can overlap the other calls
Target sequence (Q9NXA8 whole entry, looked up): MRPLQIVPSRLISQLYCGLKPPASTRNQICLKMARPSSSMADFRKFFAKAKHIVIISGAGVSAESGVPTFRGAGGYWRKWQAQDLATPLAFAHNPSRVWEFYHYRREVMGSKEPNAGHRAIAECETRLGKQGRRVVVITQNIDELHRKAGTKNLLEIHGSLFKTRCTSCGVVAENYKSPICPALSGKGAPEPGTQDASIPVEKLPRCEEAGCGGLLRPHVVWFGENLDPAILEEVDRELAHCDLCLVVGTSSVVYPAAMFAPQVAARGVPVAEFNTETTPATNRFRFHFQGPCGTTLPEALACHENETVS
PGC1a acetyl inh: PGC1a acetylation modulation, inhibitor mode. hit rate 0.17% among 350,000. inhibition, % at 15.6 µM. U2OS PGC1a acetylation, AlphaScreen anti-acetyl-lysine; with virally co-expressed GCN5 acetyltransferase. AID 651687;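 active = every replicate shows inhibition of at least 40%; inconclusive = mean inhibition at least 40% but some replicate below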
LGR2 antag: blocks bursicon-induced cAMP signaling via Drosophila LGR2 | AID 720647 | hit rate 0.35% among 380,000 | inhibition, % at 9.99 µM | HEK293 LGR2, CRE-luciferase, bursicon-stimulated, 4 h;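 active = drop in luminescence signal, shown as inhibition above about 50% in the replicate tests, limit read from the data, passing the limit was not always enough; inconclusive = probably only some replicates passing the limit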;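 also: agonist challenge used bursicon conditioned medium at about half maximal strength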
PAX8 inh HTS: PAX8 transcriptional activity inhibition; hit rate 1.2% among 360,000; RMG-I TPO-luciferase reporter, SteadyGlo, 24 h; inhibition, % at 12.6 µM; AID 652154;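 active = mean replicate inhibition at least 60% with every replicate also reaching 60%; inconclusive = only one of the two criteria is met; inactive = mean below 60% and not all replicates reaching 60%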;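 also: luciferase light reporting Pax8 driven TPO promoter activity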
EWS-Fli block: EWS/Fli transcriptional activity inhibition; A673 NR0B1-luciferase reporter, viability-normalised; inhibition, % at 12.6 µM; hit rate 0.67% among 350,000; AID 651661;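 active = mean inhibition of at least 50% after viability correction, with every replicate also passing that limit; inconclusive = mean reaches 50% but only one of two replicates passes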;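 also: firefly luciferase signal divided by Alamar Blue viability fluorescence both relative to DMSO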
rRNA inh HTS: inhibitors of bacterial rRNA selective over humanized ribosomes. E. coli WT GFP vs humanized-ribosome RFP mutants, fluorescence, 24 h; stronger effect = lower value; DMSO median 0, no signal -100. GFP signal change (wild-type ribosome), % (test concentration not listed). hit rate 1.6% among 350,000;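 active = significant combined selectivity score with lowered wild-type GFP, culture density cut under 30%, mutant RFP and density less affected; inactive = any of these conditions unmet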
Hits are given with their value; n = inactive; u = inconclusive; x = no result shown; ! = repeats disagree.

SMILES | SIRT5 inh | PGC1a acetyl inh | LGR2 antag | PAX8 inh HTS | EWS-Fli block | rRNA inh HTS
C[C@@H]1CN([C@H](C)CO)C(=O)c2cc(-c3cccnc3)cnc2O[C@@H]1CN(C)Cc1ccccc1 | x | n | n | x | n | n
C[C@@H]1CN([C@@H](C)CO)C(=O)Cc2cc(NC(=O)NC3CCCCC3)ccc2O[C@H]1CN(C)Cc1ccc(Oc2ccccc2)cc1 | n | n | n | 71 | n | n
C/C(=N\NC(=O)c1ccc(F)cc1)c1ccccn1 | n | x | n | 63 | n | n
O=C(C[C@H]1C[C@H]2c3cc(NC(=O)Nc4ccccc4F)ccc3O[C@H]2[C@H](CO)O1)NCc1ccc2c(c1)OCO2 | n | n | n | n | n | n
CCCNC(=O)C[C@@H]1CC[C@H]2[C@@H](COC[C@H](O)CN2Cc2ccc(Cl)c(Cl)c2)O1 | n | n | n | n | n | n
NCc1csc(Nc2ccc(C(=O)c3ccccc3)cc2)n1 | n | n | n | n | 51.7 | n
O=C(O)c1ccc(N/N=C/c2cc3c(cc2[N+](=O)[O-])OCO3)cc1 | n | n | n | n | n | n
O=C(CNC(=O)c1cccc(F)c1)OCC(=O)N1CCN(C(=O)c2ccco2)CC1 | 29.0 | n | n | n | n | n
Cc1cc(C)c2nc(N3CCC(C(=O)NCCCN4CCCCC4)CC3)sc2c1 | x | x | x | n | x | x
C[C@H]1CCCCO[C@H](CN(C)Cc2ccncc2)[C@@H](C)CN([C@@H](C)CO)C(=O)c2cc(NC(=O)c3ccccc3)ccc2O1 | n | n | n | n | n | n
Cc1nnc(NC(=O)C2COc3ccccc3O2)s1 (stereo not drawn) | x | n | x | n | x | x
CCCc1c(C(=O)Nc2ccc(OC)cc2)cnn1-c1ccccc1 | n | n | n | n | n | -23.5
Cc1cc(C)cc(Nc2cc(C)nc3nc(C)nn23)c1 | 15.8 | n | n | n | n | n
O=C(O)c1c(-n2cccc2)sc2c1CCCC2 | n | x | n | n | n | -44
O=S(=O)(O)c1cccc2cccc(Nc3ccccc3)c12 | 57 | n | n | n | n | n
CN(C)c1ccc(/C=N/Nc2cccc(C(=O)O)c2)cc1 | n | x | 86.8 | n | n | n
CCNC(=O)[C@@H]1[C@@H](CO)[C@@H]2Cn3c(ccc(C4=CCCC4)c3=O)[C@H]1N2C(=O)CC | n | x | n | n | n | n
COc1ccc(-c2csc(NC(=O)c3ccccc3NS(=O)(=O)c3ccc(F)c(F)c3)n2)cc1 | n | n | n | 97 | n | n
C[C@@H]1CN([C@@H](C)CO)C(=O)c2cccc(N(C)C)c2O[C@@H]1CN(C)Cc1ccccc1 | 23 | n | n | n | n | n
COCCCNc1nc2cc(OC)c(OC)cc2c2nc(-c3ccccc3)nn12 | 20.7 | x | n | n | n | n
Oc1ccc(O)c(C=NNC(=S)NC2CC3CC2C2C=CCC32)c1 (stereo not drawn) | n | n | n | n | n | n
O=C(C[C@H]1C=C[C@@H](NC(=O)CC2CC2)[C@@H](CO)O1)NCc1ccccc1 | n | n | n | x | n | n
C[C@H]1CN([C@@H](C)CO)S(=O)(=O)c2ccc(/C=C/c3ccccc3)cc2O[C@H]1CN(C)C(=O)Nc1cc(F)ccc1F | 22 | n | n | 64 | n | n
C[C@H](CO)N1C[C@H](C)[C@@H](CN(C)C(=O)c2ccc(N3CCN(C)CC3)cc2)OCc2cnnn2CCCC1=O | 33! | n | n | n | n | n
Cc1ccc(CN=c2c([N+](=O)[O-])nn(-c3cccc(C)c3)n2O)cc1 | n | x | n | n | n | n
SMILES | SIRT5 inh | PGC1a acetyl inh | LGR2 antag | PAX8 inh HTS | EWS-Fli block | rRNA inh HTS
CO[C@H]1CN(C)C(=O)c2ccc(NS(=O)(=O)c3cn(C)cn3)cc2OC[C@@H](C)NC[C@@H]1C | n | n | n | x | n | n
O=C(Nc1nc2c(s1)CCCC2)C1COc2ccccc2O1 (stereo not drawn) | n | n | 80.0 | n | n | n
COc1cccc(C(=O)NC(=S)Nc2ccc(Cl)c(C(=O)O)c2)c1 | x | n | x | x | x | x
Cc1ccc(S(=O)(=O)Nc2ccc3c(c2)C(=O)N([C@@H](C)CO)C[C@H](C)[C@H](CN(C)S(=O)(=O)c2ccc(C)cc2)OCCCC[C@H](C)O3)cc1 | n | n | n | n | n | n
CCC(=O)N1[C@@H]2c3ccc(-c4ccccc4F)c(=O)n3C[C@H]1[C@H](CO)[C@H]2C(=O)NC1CCCC1 | n | x | n | n | n | n
Cc1noc(C)c1S(=O)(=O)N(C)C[C@@H]1OCCCC[C@@H](C)Oc2ccc(NC(=O)NC3CCCCC3)cc2C(=O)N([C@H](C)CO)C[C@@H]1C | n | n | n | n | n | n
CCOC(=O)CSc1nc(C)c2cc(C)c(C)cc2n1 | 17 | x | x | n | n | x
COc1cccc(/C=C/C(=O)Nc2cccc(C(C)=O)c2)c1OC | n | x | n | n | n | n
O=C(Nc1ccncc1)Nc1cccc(Cl)c1 | n | x | n | n | n | n
COc1ccc(NC(=O)c2cccc3c(-c4cnn(C)c4)coc23)cc1 | n | n | n | n | n | n
C[C@@H]1CN(C)C(=O)Cc2cc(N)ccc2O[C@@H]1CN(C)C(=O)OC(C)(C)C | x | x | x | x | x | n
COc1ccc2c3c(n(C)c2c1)[C@H](CO)NCC31CCN(S(=O)(=O)c2ccccc2)CC1 | x | n | n | x | n | n
Cc1ccc(-c2ccc([C@H]3[C@H]4CN(S(=O)(=O)c5cccc(C)c5)CCCCN4[C@H]3CO)cc2)cc1 | 17 | n | x | n | n | x
Clc1ccc(-c2cn(-c3ccc(Cl)cc3)c3[n+]2CCCCC3)cc1 | n | x | n | n | n | -46
CO[C@H]1CN(C)C(=O)c2cc(NC(=O)NC(C)C)ccc2OC[C@H](C)N(Cc2cncnc2)C[C@@H]1C | x | n | n | n | n | n
Cc1ccc(NC(=O)CCc2c(C)nn(-c3ccc(N4CCCCC4)nn3)c2C)cc1 | n | x | n | n | n | -25
Cc1ccc(CN=c2c([N+](=O)[O-])nn(-c3cccc(Cl)c3)n2O)cc1 | n | n | n | n | n | -24
OC[C@H]1[C@@H](c2ccc(-c3ccc(F)cc3)cc2)[C@@H]2CN(Cc3ccncc3)CCCCN12 | n | n | n | n | n | n

Source: PubChem BioAssay (Broad Institute)
